Parameters in all cases: scale not given: direction of the effect not stated beside the values
For test [1], the target named is Protein translocase subunit SecA (Escherichia coli (strain K12)) (UniProt P10408). The experiment in a line: Assay to Identify E. coli SecA ATPase Inhibitors. Format: functional. The conditions noted are these: 30 µM.
Test [2] has as its target T1, Ubiquitin-activating enzyme e1, putative (Leishmania donovani (strain BPK282A1)) (UniProt E9BSI1).
T1 sequence (whole entry): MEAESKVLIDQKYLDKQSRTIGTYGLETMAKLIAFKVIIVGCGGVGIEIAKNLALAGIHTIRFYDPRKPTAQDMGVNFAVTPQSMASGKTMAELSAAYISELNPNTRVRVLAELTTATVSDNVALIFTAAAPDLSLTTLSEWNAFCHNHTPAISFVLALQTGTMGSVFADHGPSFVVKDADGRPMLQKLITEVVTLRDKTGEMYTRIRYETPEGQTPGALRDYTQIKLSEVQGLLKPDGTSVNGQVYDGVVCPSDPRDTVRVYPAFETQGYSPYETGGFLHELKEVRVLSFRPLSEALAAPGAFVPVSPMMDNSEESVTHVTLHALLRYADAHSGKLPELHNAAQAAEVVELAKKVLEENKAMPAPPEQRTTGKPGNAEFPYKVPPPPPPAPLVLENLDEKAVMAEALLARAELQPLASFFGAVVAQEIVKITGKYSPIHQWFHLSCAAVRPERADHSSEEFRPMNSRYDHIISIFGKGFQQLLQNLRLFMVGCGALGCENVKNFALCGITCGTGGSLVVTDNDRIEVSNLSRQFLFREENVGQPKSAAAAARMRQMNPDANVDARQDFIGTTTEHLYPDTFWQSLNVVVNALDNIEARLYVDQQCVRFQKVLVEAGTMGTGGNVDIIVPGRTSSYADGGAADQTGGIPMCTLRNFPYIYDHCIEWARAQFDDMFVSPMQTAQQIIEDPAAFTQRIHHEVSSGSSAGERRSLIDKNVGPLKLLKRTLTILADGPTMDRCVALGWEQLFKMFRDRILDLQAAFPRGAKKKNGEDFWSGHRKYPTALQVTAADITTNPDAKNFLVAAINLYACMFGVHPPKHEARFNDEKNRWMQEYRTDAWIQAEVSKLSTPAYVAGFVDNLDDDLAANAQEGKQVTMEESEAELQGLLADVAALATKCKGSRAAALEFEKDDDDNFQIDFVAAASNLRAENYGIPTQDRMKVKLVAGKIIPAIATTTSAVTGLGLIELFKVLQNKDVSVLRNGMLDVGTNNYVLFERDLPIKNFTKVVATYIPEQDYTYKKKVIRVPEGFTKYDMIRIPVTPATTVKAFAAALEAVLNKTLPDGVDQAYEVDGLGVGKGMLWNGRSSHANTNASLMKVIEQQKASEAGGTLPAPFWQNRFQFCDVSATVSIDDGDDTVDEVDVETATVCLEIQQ
The experiment in a line: Leishmania donovani Ubiquitin Activating Enzyme (LdE1). The following applies: 30 µM. Format: functional.

For test [3], the target named is AMP-activated protein kinase, AMPK (Homo sapiens) (UniProt P54646+O43741+P54619+Q9UGJ0+Q9Y478+Q13131+Q9UGI9). The experiment in a line: AMP-dependent Kinase enzyme assay. An in vitro enzyme assay that detects ADP turnover that is directly proportional to AMPK activity. This uses naive AMPK that is activated during the assay with MK-8722. Format: functional. The conditions noted are these: 30 µM.

The target in test [4] is Sialic acid-binding Ig-like lectin 9 (Homo sapiens) (UniProt Q9Y336). The experiment in a line: Hs-Siglec9 ALPHAscreen SOP 20170721. The conditions noted are these: 10 µM. (In Alpha technology, singlet oxygen from a donor bead excites a nearby acceptor bead.)
Another test has as its system Trypanosoma cruzi. The experiment in a line: Trypanosoma cruzi phosphomannomutase and mannose-1-phosphate guanylyltransferase assay. The conditions noted are these: 10 µM. The format is functional.
The target of test [5] is T2, Arginase-2, mitochondrial (Homo sapiens) (UniProt P78540).
T2 sequence (whole entry): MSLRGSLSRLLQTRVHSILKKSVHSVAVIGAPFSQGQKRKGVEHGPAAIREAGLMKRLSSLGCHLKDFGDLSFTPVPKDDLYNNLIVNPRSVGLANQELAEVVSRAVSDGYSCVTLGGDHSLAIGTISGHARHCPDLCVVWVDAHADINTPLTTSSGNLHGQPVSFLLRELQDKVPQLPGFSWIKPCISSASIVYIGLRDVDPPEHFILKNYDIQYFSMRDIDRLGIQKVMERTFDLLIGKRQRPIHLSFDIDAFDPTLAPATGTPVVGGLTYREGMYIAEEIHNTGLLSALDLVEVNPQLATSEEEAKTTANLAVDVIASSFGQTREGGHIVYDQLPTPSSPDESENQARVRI
The experiment in a line: in vitro enzyme assay to detect the production of urea directly proportional to the activity of Arginase II. Note: in the data most compounds retested in dose-response had high values. The following applies: 33.3 µM. The format is functional.

Test [6] deals with T3, Proteasome subunit beta (Trypanosoma cruzi) (UniProt O96673).
T3 sequence (whole entry): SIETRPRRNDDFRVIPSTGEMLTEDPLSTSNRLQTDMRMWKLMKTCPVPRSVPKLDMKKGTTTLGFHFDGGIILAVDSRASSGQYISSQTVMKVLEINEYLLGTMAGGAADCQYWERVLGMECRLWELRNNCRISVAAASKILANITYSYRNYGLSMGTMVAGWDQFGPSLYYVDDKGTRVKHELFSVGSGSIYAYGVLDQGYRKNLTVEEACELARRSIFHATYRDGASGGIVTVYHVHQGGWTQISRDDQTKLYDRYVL
The experiment in a line: Trypanosoma cruzi proteasome chymotrypsin-like activity (TcProtChymo) assay. Note: in the data most compounds retested in dose-response had high values. The format is functional. The conditions noted are these: 9.37 µM.

Another test is filed under the species Homo sapiens. The experiment in a line: To identify inhibition of the IFN signalling (Jak-Stat) pathway via expression of an eGFP reporter gene under the control of an IFN-stimulated response element (ISRE) containing MxA promoter. The format is functional. The conditions noted are these: 30 µM. On the technique in general: Reporter assays use an easily measured gene product as a stand-in for the process of interest.

The target in test [7] is T4, Tyrosyl-tRNA synthetase, putative (Trypanosoma cruzi (strain CL Brener)) (UniProt Q4DSP6).
T4 sequence (whole entry): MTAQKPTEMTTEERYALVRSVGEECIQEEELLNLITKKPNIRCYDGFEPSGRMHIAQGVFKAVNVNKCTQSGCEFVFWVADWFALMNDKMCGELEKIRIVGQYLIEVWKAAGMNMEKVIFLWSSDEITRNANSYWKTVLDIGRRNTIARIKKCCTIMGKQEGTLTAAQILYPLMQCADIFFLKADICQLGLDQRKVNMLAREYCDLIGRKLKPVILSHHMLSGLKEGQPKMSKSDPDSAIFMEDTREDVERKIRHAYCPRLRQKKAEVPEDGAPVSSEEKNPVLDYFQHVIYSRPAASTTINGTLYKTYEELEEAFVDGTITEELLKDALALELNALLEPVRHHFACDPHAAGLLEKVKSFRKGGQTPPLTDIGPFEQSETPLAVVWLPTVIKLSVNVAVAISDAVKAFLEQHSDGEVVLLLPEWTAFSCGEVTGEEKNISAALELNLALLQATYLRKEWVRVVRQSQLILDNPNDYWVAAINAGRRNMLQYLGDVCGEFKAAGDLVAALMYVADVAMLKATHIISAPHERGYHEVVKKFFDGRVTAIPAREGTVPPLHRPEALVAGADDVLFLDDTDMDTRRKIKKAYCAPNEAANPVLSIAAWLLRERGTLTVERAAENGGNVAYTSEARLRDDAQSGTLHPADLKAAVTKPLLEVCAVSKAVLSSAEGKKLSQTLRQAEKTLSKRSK
The experiment in a line: Trypanosoma cruzi tyrosyl tRNA synthetase (TcYRS) _High Tyrosine SOP. Note: in the data most compounds retested in dose-response had high values. The format is functional. The following applies: 30 µM.

In test [8] the target is T4, Tyrosyl-tRNA synthetase, putative (Trypanosoma cruzi (strain CL Brener)). The experiment in a line: Trypanosoma cruzi tyrosyl tRNA synthetase (TcYRS) SOP. Format: functional. The conditions noted are these: 30 µM.
The target of test [9] is Chromo domain-containing protein 1 (Saccharomyces cerevisiae (strain ATCC 204508 / S288c) (Baker's yeast)) (UniProt P32657). The experiment in a line: ScCHD-1 Enzyme Inhibition Assay. Note: in the data most compounds retested in dose-response had high values. Format: functional. The following applies: 30 µM.
For another test, the system named is N/A. The experiment in a line: Trypanosoma cruzi proteasome luciferase counter-screen. Format: functional. The following applies: 9.37 µM.

Values joined by “and” are separate entries in the source; they are usually repeats but may differ in a detail not shown here. Identical values can stand only once. For some assays here: Potency and affinity values are given separately.

Chain of Sialic acid-binding Ig-like lectin 9 (Homo sapiens) (Q9Y336 whole entry): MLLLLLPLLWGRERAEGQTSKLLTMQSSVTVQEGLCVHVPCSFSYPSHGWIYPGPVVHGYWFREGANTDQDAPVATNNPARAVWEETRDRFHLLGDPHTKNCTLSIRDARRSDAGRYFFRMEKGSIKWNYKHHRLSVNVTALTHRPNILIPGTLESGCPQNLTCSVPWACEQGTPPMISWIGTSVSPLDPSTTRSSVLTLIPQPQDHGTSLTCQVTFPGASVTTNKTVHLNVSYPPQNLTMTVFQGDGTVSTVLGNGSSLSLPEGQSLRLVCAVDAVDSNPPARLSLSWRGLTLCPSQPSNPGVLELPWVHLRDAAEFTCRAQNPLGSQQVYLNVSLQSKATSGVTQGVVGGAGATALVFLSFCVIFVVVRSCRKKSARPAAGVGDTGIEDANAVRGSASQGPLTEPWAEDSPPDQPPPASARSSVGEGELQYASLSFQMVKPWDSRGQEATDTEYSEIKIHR
Chain of Protein translocase subunit SecA (Escherichia coli (strain K12)) (P10408 whole entry): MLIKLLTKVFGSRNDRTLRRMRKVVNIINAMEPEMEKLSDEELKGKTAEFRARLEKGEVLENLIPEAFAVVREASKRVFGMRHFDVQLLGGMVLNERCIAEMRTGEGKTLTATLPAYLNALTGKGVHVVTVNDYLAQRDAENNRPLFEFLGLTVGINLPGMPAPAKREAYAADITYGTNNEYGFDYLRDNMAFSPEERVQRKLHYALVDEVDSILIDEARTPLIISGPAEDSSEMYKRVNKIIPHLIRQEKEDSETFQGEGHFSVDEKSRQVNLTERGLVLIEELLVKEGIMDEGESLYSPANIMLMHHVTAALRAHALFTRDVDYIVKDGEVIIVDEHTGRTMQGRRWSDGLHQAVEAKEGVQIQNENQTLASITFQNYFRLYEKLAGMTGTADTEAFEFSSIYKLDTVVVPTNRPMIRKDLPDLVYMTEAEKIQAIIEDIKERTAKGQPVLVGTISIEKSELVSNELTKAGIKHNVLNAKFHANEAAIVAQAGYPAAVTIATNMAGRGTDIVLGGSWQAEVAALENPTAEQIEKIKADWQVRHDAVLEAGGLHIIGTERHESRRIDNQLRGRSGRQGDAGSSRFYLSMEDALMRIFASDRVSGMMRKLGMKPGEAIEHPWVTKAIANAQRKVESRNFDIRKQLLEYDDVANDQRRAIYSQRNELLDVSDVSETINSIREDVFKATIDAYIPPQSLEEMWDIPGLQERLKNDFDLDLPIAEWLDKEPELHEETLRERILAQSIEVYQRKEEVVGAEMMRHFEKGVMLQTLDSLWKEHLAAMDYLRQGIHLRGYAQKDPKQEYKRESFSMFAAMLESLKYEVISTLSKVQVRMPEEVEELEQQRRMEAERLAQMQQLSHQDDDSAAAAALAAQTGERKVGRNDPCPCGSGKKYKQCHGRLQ
Chain of Chromo domain-containing protein 1 (Saccharomyces cerevisiae (strain ATCC 204508 / S288c) (Baker's yeast)) (P32657 whole entry, the tested form may be a part): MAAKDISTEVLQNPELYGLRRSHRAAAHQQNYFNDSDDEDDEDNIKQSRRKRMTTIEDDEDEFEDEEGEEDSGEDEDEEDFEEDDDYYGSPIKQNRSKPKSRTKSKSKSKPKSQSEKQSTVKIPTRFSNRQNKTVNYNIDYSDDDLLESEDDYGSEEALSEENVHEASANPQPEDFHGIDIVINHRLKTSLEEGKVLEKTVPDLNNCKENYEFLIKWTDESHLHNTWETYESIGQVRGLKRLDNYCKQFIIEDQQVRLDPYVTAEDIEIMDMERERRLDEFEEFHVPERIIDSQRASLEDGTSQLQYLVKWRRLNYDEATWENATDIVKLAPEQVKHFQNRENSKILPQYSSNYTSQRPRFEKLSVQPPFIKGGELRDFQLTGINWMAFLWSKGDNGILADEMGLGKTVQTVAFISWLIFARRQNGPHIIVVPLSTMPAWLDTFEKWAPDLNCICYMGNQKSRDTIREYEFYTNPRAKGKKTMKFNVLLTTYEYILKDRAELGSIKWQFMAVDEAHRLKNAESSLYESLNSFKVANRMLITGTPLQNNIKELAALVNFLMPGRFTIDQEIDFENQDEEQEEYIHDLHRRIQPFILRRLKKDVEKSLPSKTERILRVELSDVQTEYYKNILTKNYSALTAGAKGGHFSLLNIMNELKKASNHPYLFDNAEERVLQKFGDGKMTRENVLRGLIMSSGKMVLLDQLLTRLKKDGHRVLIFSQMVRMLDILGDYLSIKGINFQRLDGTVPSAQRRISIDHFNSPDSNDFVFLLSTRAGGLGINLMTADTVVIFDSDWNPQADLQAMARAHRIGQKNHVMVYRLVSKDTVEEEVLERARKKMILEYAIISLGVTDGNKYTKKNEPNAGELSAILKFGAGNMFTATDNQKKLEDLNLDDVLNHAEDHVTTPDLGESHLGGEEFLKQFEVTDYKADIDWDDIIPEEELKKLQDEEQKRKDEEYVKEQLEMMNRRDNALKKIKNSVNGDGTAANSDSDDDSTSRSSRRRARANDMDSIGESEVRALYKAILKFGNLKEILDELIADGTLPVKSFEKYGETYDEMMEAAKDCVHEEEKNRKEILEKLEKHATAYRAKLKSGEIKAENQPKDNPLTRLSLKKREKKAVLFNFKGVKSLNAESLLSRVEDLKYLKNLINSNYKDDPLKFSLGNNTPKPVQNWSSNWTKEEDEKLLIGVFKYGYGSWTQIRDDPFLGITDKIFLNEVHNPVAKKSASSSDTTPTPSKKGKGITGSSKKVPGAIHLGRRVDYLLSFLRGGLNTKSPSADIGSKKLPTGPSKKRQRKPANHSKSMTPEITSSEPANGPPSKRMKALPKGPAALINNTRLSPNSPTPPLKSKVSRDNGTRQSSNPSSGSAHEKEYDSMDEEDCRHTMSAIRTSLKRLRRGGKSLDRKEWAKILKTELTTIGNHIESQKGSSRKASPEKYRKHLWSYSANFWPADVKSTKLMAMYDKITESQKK

Regarding `CCc1noc(C(C)N2CCN(Cc3ncc(C(C)(C)C)o3)CC2)n1` (configuration not stated), the Percent Effect in test [1] was 1.4%; in test [2], 28.9%; in test [3] it was -4.2%; in test [4], -2.15%; with Trypanosoma cruzi, -3.38%; in test [5] it was 0.383%. Besides, the Percent Effect is 15% in test [6]; 26% in the test listed under Homo sapiens; 3.43% in test [7]; 9.76% in test [8]; -10.7% in [9].
As for `Cc1nc(CCNC(=O)C2CC(=O)N(C(C)(C)C)C2)sc1C` (configuration not stated), the Percent Effect in test [1] was -4.83%; in [2], 0%; in test [3], -1.25%; in test [4], 5.84%; with Trypanosoma cruzi, -1.19%; in [5], -3.59%. Besides, the Percent Effect was 8.82% in test [6]; -0.947% in the test listed under Homo sapiens; 5.21% in test [7]; 11.1% in test [8]; -3.8% in test [9].
For `Cc1cccc(C(=O)N2CCN(S(C)(=O)=O)[C@@H](C)C2)c1C`, the Percent Effect is -5.53% in test [1]; -2.74% in test [2]; 15.2% in test [3]; -4.05% in test [4]; -1.57% with Trypanosoma cruzi; -2.27% in test [5]. Also, the Percent Effect worked out at 0.71% in [6]; 9.6% in the test filed under Homo sapiens; 0% in test [7]; 0% in test [8]; 0.913% in test [9].
Turning to `CS(=O)(=O)N1CC[C@H]2[C@H](C[C@@H](Cn3cncn3)N2CC2CC2)C1`, the Percent Effect in test [1] was -6.68%; in test [2], 10.4%; in [3], 9.89%; in [4], 7.05%; in the test on Trypanosoma cruzi, -1.87%; in test [5] it was -4.14%. The Percent Effect was 7.16% in test [6]; -4% in the test listed under Homo sapiens; 3.23% in [7]; 6.17% in [8]; -0.097% in test [9].
With `COCCn1nc(C(=O)N(C)Cc2cnn(C)c2)ccc1=O`, the Percent Effect in test [1] is -6.3%; in test [2] it was 15.8%; in [3] it was -7.26%; in test [4], -8.02%; in the test on Trypanosoma cruzi it was 4.38%; in test [5], -8.28%. In addition, the Percent Effect in [6] was 14.7%; in the test listed under Homo sapiens, 9.08%; in test [7] it was 5.32%; in test [8], -2.6%; in test [9], -9.82%.
`Cc1cc(C[C@@H]2COC[C@H]2NCc2ccc(Br)s2)on1`: the Percent Effect in test [1] was -7.36%; in [2], 1.35%; in test [3], 9.27%; in test [4], -0.828%; in the test on Trypanosoma cruzi, -2.77%; in [5], -7.19%. Further, the Percent Effect is -1.72% in test [6]; 31.8% in the test listed under Homo sapiens; -2.15% in [7]; -3.9% in test [8]; -6.34% in [9].
Consider `Cn1cccc1C(=O)N1CCC2(CC1)CN(c1cncnc1)C(=O)CO2`, for which the Percent Effect in [1] was -7.32%; in test [2], -189%; in test [3], -15.1%; in test [4], -0.563%; with Trypanosoma cruzi, -6.69%; in [5], -1.17%. Also, the Percent Effect in [6] is 51% and 53.6% and 55.8%; in the test with N/A, 4.36% and 0.727%; in the test listed under Homo sapiens it was 18.6%; in test [7], -69.2%; in [8], -150%; in [9], -4.5%.
On to `CC(=O)N1CCC(c2ccnc(Nc3cncnc3)n2)C1` (configuration not stated), for which the Percent Effect in test [1] is -2.09%; in [2], 13.3%; in test [3], 12.8%; in test [4] it was -1.51%; in the test on Trypanosoma cruzi, -0.394%; in test [5], 0.699%. The Percent Effect in test [6] was -0.793%; in the test listed under Homo sapiens, 8.94%; in test [7] it was 7.45%; in [8], 14.1%; in test [9] it was -3.42%.
Turning to `CN1CC(=O)N(c2cccnc2)CC12CCN(C(=O)C1CCCCC1)C2` (configuration not stated), the Percent Effect is 0.868% in test [1]; 10.7% in [2]; 6.75% in test [3]; 12.8% in test [4]; -1.74% in the test on Trypanosoma cruzi; -72.9% in test [5]. For the same molecule, the Percent Effect in test [6] was 12.3%; in the test filed under Homo sapiens it was 24%; in [7] it was 3.12%; in [8], 2.5%; in test [9], -2.49%.
Consider `Cc1ccc(S(=O)(=O)NC(=O)c2c(C)noc2C(C)C)cc1C`, for which the Percent Effect in [1] was -2.23%; in [2], 10.5%; in test [3], -4.09%; in test [4], 2.28%; in the test on Trypanosoma cruzi, 1.07%; in [5], -3.55%. Besides, the Percent Effect in test [6] was 10.6%; in the test filed under Homo sapiens, -1.83%; in [7], 3.19%; in test [8] it was 10.4%; in [9], -1.79%.
`Cc1nc(C)c(C(=O)NCCNC(=O)Cc2ccccc2)s1`: the Percent Effect in test [1] was -3.47%; in [2], 16.2%; in [3], -4.83%; in test [4], 1.88%; in the test on Trypanosoma cruzi it was -4.36%; in test [5] it was -2.4%. For the same molecule, the Percent Effect in test [6] is 16.7%; in the test filed under Homo sapiens it was 11.2%; in [7], 7.92%; in test [8], 18.3%; in [9], -2.99%.

The values above are taken from ChEMBL document CHEMBL3988442, “University of Dundee, Small-Polar-MMV Screening Library” (2021).
